Data published in the supplement of paper PMC10849652.
About 8,800 targets were measured; listed, in parts, are those with a hit and a random draw of the rest. About 0.5% of all pairs of compound and target were hits. A number with no mark means an inactive call.

UniProt P31040, sequence (P31040 whole entry, looked up): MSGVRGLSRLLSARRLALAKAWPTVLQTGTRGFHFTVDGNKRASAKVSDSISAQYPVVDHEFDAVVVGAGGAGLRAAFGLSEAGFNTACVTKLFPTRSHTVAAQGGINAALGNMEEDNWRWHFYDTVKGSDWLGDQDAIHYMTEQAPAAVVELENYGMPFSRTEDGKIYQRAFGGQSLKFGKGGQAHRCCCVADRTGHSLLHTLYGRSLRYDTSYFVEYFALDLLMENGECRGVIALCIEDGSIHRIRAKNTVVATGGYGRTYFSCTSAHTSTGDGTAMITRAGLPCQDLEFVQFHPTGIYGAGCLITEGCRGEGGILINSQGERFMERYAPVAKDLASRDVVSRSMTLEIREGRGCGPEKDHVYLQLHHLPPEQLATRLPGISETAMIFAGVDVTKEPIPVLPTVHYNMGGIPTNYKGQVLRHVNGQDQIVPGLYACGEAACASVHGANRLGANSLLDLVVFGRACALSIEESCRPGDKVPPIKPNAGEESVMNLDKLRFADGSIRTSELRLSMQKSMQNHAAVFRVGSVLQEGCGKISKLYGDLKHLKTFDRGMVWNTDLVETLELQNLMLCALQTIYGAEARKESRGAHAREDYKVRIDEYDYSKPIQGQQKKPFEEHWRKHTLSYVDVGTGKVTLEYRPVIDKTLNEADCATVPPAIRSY
UniProt O15027, sequence (O15027 whole entry, looked up): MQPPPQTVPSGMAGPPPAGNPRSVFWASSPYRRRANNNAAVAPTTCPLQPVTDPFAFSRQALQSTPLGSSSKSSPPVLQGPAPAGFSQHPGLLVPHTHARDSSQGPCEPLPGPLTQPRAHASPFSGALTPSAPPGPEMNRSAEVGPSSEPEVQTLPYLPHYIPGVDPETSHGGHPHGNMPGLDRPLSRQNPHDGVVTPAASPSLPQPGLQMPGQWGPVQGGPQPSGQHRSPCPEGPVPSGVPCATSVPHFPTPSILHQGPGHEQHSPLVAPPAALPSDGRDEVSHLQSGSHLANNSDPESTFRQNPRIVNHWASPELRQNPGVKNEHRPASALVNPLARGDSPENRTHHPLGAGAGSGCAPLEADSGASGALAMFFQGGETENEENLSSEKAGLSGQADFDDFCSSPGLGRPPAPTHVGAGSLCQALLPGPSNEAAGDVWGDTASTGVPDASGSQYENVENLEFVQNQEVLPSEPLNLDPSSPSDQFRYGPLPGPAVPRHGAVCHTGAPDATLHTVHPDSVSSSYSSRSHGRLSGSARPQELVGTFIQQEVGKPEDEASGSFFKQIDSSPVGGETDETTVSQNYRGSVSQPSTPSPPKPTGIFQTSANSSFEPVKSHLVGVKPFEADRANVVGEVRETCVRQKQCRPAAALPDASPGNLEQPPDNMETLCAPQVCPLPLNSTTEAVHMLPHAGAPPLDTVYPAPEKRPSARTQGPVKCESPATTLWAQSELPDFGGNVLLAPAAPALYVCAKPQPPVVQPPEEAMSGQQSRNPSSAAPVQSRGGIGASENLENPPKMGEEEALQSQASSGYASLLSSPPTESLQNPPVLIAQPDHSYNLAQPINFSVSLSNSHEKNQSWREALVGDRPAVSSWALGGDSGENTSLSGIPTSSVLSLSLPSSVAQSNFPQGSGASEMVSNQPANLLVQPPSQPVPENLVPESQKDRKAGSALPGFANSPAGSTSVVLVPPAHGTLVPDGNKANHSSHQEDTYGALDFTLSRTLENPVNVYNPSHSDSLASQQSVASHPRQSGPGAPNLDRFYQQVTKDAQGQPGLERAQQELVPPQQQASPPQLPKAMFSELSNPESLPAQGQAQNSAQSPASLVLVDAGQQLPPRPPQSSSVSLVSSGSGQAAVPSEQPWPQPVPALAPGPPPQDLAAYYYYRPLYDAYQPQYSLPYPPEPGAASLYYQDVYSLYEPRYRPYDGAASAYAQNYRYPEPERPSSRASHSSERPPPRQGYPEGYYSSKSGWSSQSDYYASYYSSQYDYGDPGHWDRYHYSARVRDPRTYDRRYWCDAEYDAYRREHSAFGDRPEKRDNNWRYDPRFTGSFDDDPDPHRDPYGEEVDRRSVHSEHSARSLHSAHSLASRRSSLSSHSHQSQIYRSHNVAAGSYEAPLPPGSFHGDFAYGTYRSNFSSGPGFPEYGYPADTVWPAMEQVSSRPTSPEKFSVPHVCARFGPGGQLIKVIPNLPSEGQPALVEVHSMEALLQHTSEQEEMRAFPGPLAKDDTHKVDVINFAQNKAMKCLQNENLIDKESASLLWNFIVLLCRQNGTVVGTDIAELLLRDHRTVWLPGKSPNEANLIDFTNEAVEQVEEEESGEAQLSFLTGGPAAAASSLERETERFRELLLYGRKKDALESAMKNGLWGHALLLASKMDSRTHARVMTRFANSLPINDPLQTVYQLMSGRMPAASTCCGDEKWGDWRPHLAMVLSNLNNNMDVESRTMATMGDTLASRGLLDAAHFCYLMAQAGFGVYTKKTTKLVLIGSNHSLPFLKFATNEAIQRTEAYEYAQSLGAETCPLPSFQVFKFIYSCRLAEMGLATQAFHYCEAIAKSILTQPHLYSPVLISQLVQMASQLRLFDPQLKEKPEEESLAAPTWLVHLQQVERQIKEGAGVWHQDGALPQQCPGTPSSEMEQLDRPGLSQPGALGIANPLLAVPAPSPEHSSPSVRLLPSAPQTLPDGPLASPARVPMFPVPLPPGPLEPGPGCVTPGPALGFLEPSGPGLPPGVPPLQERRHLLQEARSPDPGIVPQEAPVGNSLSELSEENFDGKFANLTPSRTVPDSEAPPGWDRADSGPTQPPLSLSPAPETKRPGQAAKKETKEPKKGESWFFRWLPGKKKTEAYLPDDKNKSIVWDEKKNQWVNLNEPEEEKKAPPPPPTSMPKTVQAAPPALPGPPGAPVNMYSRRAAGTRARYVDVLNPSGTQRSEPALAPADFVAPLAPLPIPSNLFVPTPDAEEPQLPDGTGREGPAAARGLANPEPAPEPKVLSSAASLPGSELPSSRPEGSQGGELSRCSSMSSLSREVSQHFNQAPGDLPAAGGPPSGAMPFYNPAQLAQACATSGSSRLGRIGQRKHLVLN
UniProt P53805, sequence (P53805 whole entry, looked up): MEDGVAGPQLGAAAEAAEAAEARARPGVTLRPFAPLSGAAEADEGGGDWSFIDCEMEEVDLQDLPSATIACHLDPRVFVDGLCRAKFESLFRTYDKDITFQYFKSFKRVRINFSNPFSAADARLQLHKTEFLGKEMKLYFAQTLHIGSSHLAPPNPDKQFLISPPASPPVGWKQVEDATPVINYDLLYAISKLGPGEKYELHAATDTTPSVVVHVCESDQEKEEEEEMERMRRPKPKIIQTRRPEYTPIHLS
UniProt Q8WWV3, sequence (Q8WWV3 whole entry, looked up): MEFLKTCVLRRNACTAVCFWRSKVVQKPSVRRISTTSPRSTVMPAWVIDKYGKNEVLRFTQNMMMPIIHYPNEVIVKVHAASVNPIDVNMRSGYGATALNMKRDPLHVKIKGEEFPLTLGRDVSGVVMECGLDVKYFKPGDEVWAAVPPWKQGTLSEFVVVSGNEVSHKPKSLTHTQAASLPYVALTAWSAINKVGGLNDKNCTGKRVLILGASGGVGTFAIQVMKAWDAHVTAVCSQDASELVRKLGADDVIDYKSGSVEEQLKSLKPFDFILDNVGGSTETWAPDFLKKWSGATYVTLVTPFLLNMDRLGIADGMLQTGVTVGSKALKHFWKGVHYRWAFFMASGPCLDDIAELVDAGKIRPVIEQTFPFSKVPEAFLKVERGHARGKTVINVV
UniProt Q9NW64, sequence (Q9NW64 whole entry, looked up): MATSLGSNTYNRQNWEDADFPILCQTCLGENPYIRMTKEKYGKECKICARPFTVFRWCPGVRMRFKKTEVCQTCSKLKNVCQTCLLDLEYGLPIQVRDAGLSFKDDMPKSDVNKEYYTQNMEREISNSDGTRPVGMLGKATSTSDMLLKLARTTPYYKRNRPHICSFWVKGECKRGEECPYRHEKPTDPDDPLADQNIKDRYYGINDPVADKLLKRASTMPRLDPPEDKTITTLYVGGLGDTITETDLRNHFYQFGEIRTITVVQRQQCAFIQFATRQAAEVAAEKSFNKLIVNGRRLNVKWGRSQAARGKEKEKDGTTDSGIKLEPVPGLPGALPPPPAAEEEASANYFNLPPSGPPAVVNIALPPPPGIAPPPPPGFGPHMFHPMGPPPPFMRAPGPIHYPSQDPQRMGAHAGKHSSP
UniProt Q9H0U4, sequence (Q9H0U4 whole entry, looked up): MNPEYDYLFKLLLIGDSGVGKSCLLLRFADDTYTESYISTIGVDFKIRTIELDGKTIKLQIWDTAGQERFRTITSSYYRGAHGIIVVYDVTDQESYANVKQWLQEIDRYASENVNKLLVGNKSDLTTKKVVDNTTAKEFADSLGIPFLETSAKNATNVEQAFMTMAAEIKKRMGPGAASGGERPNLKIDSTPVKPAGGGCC
UniProt Q15418, sequence (Q15418 whole entry, looked up): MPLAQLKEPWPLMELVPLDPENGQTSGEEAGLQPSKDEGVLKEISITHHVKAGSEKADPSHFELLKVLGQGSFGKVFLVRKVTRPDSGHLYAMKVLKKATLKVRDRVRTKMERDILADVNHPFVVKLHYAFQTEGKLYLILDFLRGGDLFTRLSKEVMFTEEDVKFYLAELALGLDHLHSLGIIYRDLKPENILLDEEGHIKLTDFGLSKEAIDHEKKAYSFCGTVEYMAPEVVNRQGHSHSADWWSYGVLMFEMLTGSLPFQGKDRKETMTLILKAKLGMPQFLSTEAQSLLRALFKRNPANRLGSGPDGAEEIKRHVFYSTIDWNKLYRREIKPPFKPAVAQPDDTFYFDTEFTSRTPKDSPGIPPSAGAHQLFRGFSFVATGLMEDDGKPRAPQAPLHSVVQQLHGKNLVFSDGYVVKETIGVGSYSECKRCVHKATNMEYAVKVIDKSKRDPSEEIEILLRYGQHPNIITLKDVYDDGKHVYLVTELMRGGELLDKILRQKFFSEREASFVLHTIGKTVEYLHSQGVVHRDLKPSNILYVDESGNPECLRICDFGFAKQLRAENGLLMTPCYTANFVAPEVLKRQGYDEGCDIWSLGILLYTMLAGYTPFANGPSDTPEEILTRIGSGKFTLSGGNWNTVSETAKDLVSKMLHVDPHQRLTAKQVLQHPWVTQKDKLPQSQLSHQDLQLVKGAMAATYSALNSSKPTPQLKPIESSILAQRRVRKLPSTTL

The targets below were run with CC1=C(C(CC(=O)N1)C2=CC=C(C=C2)C(F)(F)F)C(=O)NC3=C(C=C4C(=C3)C=NN4)F (assay: log2 fold change, soluble protein after heating vs DMSO (PISA); higher = thermal stabilisation; K562 lysate, 10 uM; active = over 0.2 and 3.5 SD of the protein, either way, in both replicates (recomputed)).
Procedure, shortened: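 Soluble protein was defined as the supernatant remaining after 21,000xg for 90 min, following pooling of heated aliquots and adjustment to 0.5% NP-40 at 4°C. Before that, crude K562 extract at 1 mg/mL protein in PBS pH 7.4 with 1 mM MgCl2 was treated with 10 μM compound for 30 min and heated for 3 min across 48°C-58°C. Quantification used TMTpro 16plex LC-MS/MS with channel sums equalised, and values are log-two fold changes in thermal stability relative to solvent controls from duplicates.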
SEC62 (UniProt Q99442) was tested, and the log2 fold change was 0.013. For RPL28 (UniProt P46779), the log2 fold change was -0.038. With SBF1 isoform 4 (UniProt O95248) the log2 fold change was 0.045. SEC16A isoform 5 (UniProt O15027) was tested, and the log2 fold change was 0.019. For SEH1L isoform 1 (UniProt Q96EE3), the log2 fold change was -0.021. RDH14 (UniProt Q9HBH5) showed a log2 fold change of -0.031. Target RFC3 (UniProt P40938) has a log2 fold change of 0.004. Target RAB1B (UniProt Q9H0U4) has a log2 fold change of 0.02. Work on RRAGA (UniProt Q7L523) yielded a log2 fold change of 0.005. With RAB3IL1 (UniProt E9PK89) the log2 fold change was 0.052. For RBM42 (UniProt Q9BTD8), the log2 fold change was 0.025. Work on RBSN (UniProt Q9H1K0) yielded a log2 fold change of 0.025. In the case of RAC2 (UniProt P15153), the log2 fold change is reported as -0.005. Target RSU1 (UniProt Q15404) has a log2 fold change of 0.019. Target RPL37A (UniProt P61513) has a log2 fold change of -0.021. QRSL1 (UniProt Q9H0R6) showed a log2 fold change of -0.003. RBBP8 isoform 2 (UniProt Q99708) was tested, and the log2 fold change was 0.003. For RASA2 (UniProt Q15283), the log2 fold change was 0.023. In the case of RIOK3 (UniProt O14730), the log2 fold change is reported as -0.011. In the case of RMC1 (UniProt Q96DM3), the log2 fold change is reported as -0.017. In the case of RPS6KB1 (UniProt P23443), the log2 fold change is reported as 0. For RCAN1 (UniProt P53805), the log2 fold change was 0.026. For RNF40 (UniProt O75150), the log2 fold change was 0.007. For RNPS1 (UniProt Q15287), the log2 fold change was 0.138. For RAI14 isoform 2 (UniProt Q9P0K7), the log2 fold change was 0.017. SDHA (UniProt P31040) was tested, and the log2 fold change was 0.004. SCCPDH (UniProt Q8NBX0) showed a log2 fold change of -0.017. For RPS6KA1 (UniProt Q15418), the log2 fold change was -0.032. Target RBM22 (UniProt Q9NW64) has a log2 fold change of 0.009. In the case of RPS26P11 (UniProt Q5JNZ5), the log2 fold change is reported as -0.013. With RTN4IP1 (UniProt Q8WWV3) the log2 fold change was -0.398 (active). Target ROCK1 (UniProt Q13464) has a log2 fold change of 0.096. For RPL8 (UniProt P62917), the log2 fold change was 0.012. RPL36AL (UniProt Q969Q0) was tested, and the log2 fold change was -0.001.
